Screening results deposited in PubChem BioAssay by Johns Hopkins Ion Channel Center.
An excerpt weighted towards active compounds, which were near 1.6% of everything screened.
KCNQ2 pot: potentiators of rat KCNQ2 potassium channel. hit rate 0.54% among 310,000. Potassium voltage-gated channel subfamily KQT member 2 (Rattus norvegicus), O88943. CHO-K1 KCNQ2, FluxOR thallium flux fluorescence; stronger effect = higher value. B-score at 10 µM;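 active means fluorescence ratio B-score at least 3 SD of library B-scores, with initial fluorescence B-score within 3 of them, cut at about 5.3 in these data; same plate scores as AID 2156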;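 further: B-score of peak minus minimum over baseline fluorescence ratio after K+ and Tl+ stimulus; positive B-score means potentiation of KCNQ2 with more thallium influx and brighter signal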
Target sequence (O88943 whole entry, looked up): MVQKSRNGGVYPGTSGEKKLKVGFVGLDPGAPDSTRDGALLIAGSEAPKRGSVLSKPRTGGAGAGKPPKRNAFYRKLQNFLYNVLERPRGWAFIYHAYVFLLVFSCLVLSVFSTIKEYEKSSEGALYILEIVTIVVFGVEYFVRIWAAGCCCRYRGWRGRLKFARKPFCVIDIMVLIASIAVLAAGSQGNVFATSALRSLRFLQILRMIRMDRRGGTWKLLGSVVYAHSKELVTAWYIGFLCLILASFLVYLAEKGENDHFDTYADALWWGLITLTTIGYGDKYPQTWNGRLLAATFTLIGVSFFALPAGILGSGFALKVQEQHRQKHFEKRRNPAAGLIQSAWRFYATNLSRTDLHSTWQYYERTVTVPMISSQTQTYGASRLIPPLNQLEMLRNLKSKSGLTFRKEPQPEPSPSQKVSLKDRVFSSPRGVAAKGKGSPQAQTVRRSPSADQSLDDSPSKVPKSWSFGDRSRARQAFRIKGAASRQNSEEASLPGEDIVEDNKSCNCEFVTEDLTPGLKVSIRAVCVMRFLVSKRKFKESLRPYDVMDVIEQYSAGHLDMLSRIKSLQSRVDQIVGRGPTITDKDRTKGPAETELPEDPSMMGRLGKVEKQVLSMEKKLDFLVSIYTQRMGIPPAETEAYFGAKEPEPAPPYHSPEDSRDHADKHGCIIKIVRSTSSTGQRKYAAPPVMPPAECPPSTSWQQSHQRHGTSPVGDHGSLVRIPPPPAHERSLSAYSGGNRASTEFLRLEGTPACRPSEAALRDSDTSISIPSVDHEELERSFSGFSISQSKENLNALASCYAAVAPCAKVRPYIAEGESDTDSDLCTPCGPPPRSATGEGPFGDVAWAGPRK
KCNQ2 inh: rat KCNQ2 potassium channel inhibitors, primary screen, cell-based, CHO-K1, FluxOR thallium flux, B-score; B-score at 10 µM; 20 min; stronger effect = lower value; AID 2156, 2009; hit rate 1.1% among 310,000;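 active means fluorescence ratio B-score at most minus 3 library SDs, with starting brightness B-score within 2 library SDs, cut at about -5.5 in these data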
* marks the source's active call; other numbers are inactive results; i = inactive; / = not tested or not shown.

SMILES	KCNQ2 pot	KCNQ2 inh
COc1ccc([C@H]2[C@H](C(=O)C(C)(C)C)N3N=Cc4ccccc4C3[C@]23N=C(c2ccccc2)OC3=O)cc1 (some centres undefined)	-9.5	-9.5*
O=C(Nc1ccccc1Cc1ccccc1)c1oc2ccccc2c1COc1ccccc1	/	i
CCC(C)n1c(=S)[nH]c2ccccc2c1=O (centres undefined)	6.8*	i
CCN(c1ccccc1)S(=O)(=O)c1cc(C(=O)Nc2cccc(Cl)c2)ccc1F	-8.1	-8.1*
COc1ccc(-n2c3c(cc(C#N)c2=O)C(=O)CCC3)cc1	/	i
CCCc1cc(=O)oc2c(C)c(OCC(=O)Nc3cccnc3)ccc12	0.56	i
N#Cc1ccccc1/C=N/Nc1nc(-c2ccccc2)c2cc(Cl)ccc2n1	0.05	i
CCC(CO)n1c(SCc2cc(=O)oc3cc(C)ccc23)nc2ccccc2c1=O (centres undefined)	-7.7	-7.7*
COC(=O)C1=NN(C(=O)c2ccccc2)C(C)(O)C1 (centres undefined)	1.5	i
Cc1ccccc1N1CCN(c2ncnc3c2cnn3Cc2ccc(Cl)cc2)CC1	-5.7	-5.7*
CC1(C)CC(c2nc(-c3ccc(Br)cc3)cs2)CCS1 (centres undefined)	/	i
COc1ccc(C(=O)O/N=C2\C(=O)N(C)c3ccccc32)cc1	/	i
CCN(CC)S(=O)(=O)c1ccc(N2CCCCC2)c(NC(=O)/C=C/c2cc(OC)c(OC)c(OC)c2)c1	-6.4	-6.4*
Cc1onc(-c2ccccc2)c1C(=O)NC(=S)Nc1sc2c(c1C#N)CCCC2	2.6	i
CCN(Cc1ccccc1)C(c1ccccn1)c1nnnn1C1CCCCC1 (centres undefined)	/	i
CCn1c2c(c(=N)c3c1CCC3)CCC2	/	i
Cc1nn(-c2ccccc2)c(C)c1N	1.1	i
COc1cc(CNCc2ccccn2)ccc1OCC(N)=O	1.8	i
Cc1ccc(C(=O)/C=C\C(=O)c2ccc(C)cc2)cc1	-5.7	-5.7*
NC(=O)CSCc1cccc(Br)c1	/	i
COCCNC(=O)C(c1ccc(Cl)cc1)N(CCOC)C(=O)CCC(=O)Nc1ccccn1 (centres undefined)	1.4	i
COc1ccc(C(=O)CC(=O)C(=O)Nc2ccc(C)c(Cl)c2)cc1	1.5	i
CN1CCCN(S(=O)(=O)c2ccc(O)c(C(=O)O)c2)CC1	0.02	i
O=C(NCc1ccc(Cl)cc1)c1noc2c1CCCC2	-6.5	-6.5*
O=S(=O)(N/N=C/c1ccc2c(c1)OCO2)c1ccc(Br)cc1	/	i
SMILES	KCNQ2 pot	KCNQ2 inh
O=C(O)c1ccccc1NS(=O)(=O)c1cccc(C(F)(F)F)c1	/	i
CCNc1nc(NCC)n2c(SCC(=O)c3ccccc3F)nnc2n1	1.8	i
COc1ccc(-c2cc(C(=O)NNC(=O)c3csc(N4CCOCC4)n3)c3ccccc3n2)cc1OC	0.04	i
Cc1csc2nc(CNC(=O)c3cccc(C(F)(F)F)c3)cn12	-6.2	-6.2*
CCOC(=O)C(NC(=O)C1C(C)N1S(=O)(=O)c1ccc(C)cc1)C(=O)OCC (centres undefined)	0.05	i
CCOc1cc(CNCCCN2CCOCC2)cc(Br)c1OCc1ccccc1Cl	-5.9	-5.9*
O=C(NC(=S)Nc1ccccc1N1CCOCC1)c1sc2ccccc2c1Cl	0.64	i
Cc1ccc(OCC(O)CNC2CCCC2)c(C)c1 (centres undefined)	/	i
N#Cc1nc(COc2ccccc2)oc1N1CCN(c2cccc(Cl)c2)CC1	-5.9	-5.9*
O=C(NC(=S)N1CCN(Cc2ccc3c(c2)OCO3)CC1)c1cccc(Br)c1	9.5*	i
OCCNc1cc(Cl)ncn1	/	i
COc1ccc(CNc2ncc(-c3ccccc3)n2C)c(OC)c1OC	0.9	i
Cc1ccc(OCC2Cn3c(nc4c3c(=O)[nH]c(=O)n4C)O2)cc1C (centres undefined)	1.9	i
O=C(CCN1CCCCC1)N/N=C/c1c[nH]c2ccccc12	/	i
CC(=O)Nc1ccc(S(=O)(=O)NC(C(=O)O)C(C)O)cc1 (centres undefined)	/	i
CCc1ccc(-c2nc(CN3CCC(C(=O)NCc4ccccc4OC)CC3)c(C)o2)cc1	/	i
Cc1ccc(C(=O)CN(C(=O)c2ccc(Cl)c(Cl)c2)N2C(=O)C3C4C=CC(C4)C3C2=O)cc1 (centres undefined)	/	i
CC(C)Oc1ccc(S(=O)(=O)N2CCOCC2)cc1NC(=O)Cc1c(F)cccc1Cl	/	i
COc1ccc(Br)cc1-c1noc(-c2ccccc2)n1	/	i
Cc1ccc(S(=O)(=O)c2c(C)nn(C(C)(C)C)c2OC(=O)CC(C)C)cc1	-7.6	-7.6*
COc1ccc(C(=O)/C=C/Nc2ccc([N+](=O)[O-])cc2)cc1	/	i
CC1(C)CC2CC(C)(CN2C(=S)NC(=O)c2ccccc2Cl)C1 (centres undefined)	10*	i
O=C(CSc1nc2ccccc2c(=O)[nH]1)Nc1ccc(N2CCOCC2)c(Cl)c1	1.5	i
O=C(c1ccc2ccccc2c1)N1CCN(c2ccccc2)CC1	-5.6	-5.6*
COC(=O)CN(c1nc(C)cc(OC)n1)S(=O)(=O)c1ccc(C)cc1	2.2	i
SMILES	KCNQ2 pot	KCNQ2 inh
O=C(CN(Cc1ccc(Br)cc1)S(=O)(=O)c1ccccc1)NCc1ccccn1	-6.5	-6.5*
O=C(Nc1ccc2c(c1)OCCO2)C1CCCN1C(=O)Nc1ccc(F)cc1 (centres undefined)	/	i
Fc1cccc(CSc2ccc(-c3ccc4c(c3)OCO4)nn2)c1	/	i
CCN(CC)CCNC(=O)c1cc(-c2ccco2)nc2ccccc12	0.72	i
CC(C)CN1CCC(=O)N(CCSc2ccc(Br)cc2)CC1	0.46	i
CCCCN(C)C(=O)c1oc2ccc(S(=O)(=O)N3CCCCCC3)cc2c1C	-5.6	-5.6*
COc1ccc(NC(=O)N(C2CCCCC2)C(C)c2ccco2)c(OC)c1 (centres undefined)	-8.2	-8.2*
Cc1nnc(N(C)C(=O)c2ccc3c(c2)OCO3)s1	0.5	i
O=C(NCC(=O)N1CCC2(CC1)NCCc1[nH]cnc12)c1ccc2ccccc2c1	/	i
O=C(OCCN1CCOCC1)c1ccc2c(c1)OCCO2	/	i
COc1ccc(S(=O)(=O)Cc2ccc(C(=O)NC3CCCCC3)o2)cc1	0.42	i
CC(C)Cn1cc(C(=O)N2CCN(c3ccccn3)CC2)c2c3ccccc3n(C)c2c1=O	-5.7	-5.7*
CC(=O)N1CCN(c2ccccc2NC(=O)COc2cc(C)ccc2C(C)C)CC1	-7.8	-7.8*
COc1ccccc1S(=O)(=O)Cc1ccc(C(=O)N2CCN(c3ccccc3)CC2)o1	/	i
O=C(CCC(=O)c1cccs1)NCc1cccc(C(F)(F)F)c1	-6.4	-6.4*
NC(=NCCc1c[nH]c2ccccc12)NS(=O)(=O)c1ccc(F)cc1	0.95	i
CC1CCC(NC(=O)CCS(=O)(=O)c2ccc3c(c2)CC(C)N3C(=O)C2CC2)CC1 (centres undefined)	0.96	i
Cc1[nH]c(=O)[nH]c(=O)c1S(=O)(=O)N1CCCC(C(=O)N2CCN(c3cccc(C(F)(F)F)c3)CC2)C1 (centres undefined)	/	i
Cc1cccc(OCC(=O)Nc2ccc(NC(=O)c3ccco3)cc2)c1	/	i
Cc1ccc(NC(=O)CN2CCCC2)c2c1CC(C)(C)O2	1.2	i
COc1cc2c(cc1OC)C(c1ccc(-c3ccc(Cl)c(Cl)c3)o1)=NCC2	-8.8	-8.8*
CCn1c(=O)c(CCC(=O)NCC2CCCO2)c(C)c2c(C)nn(-c3ccc(C)cc3)c21 (centres undefined)	/	i
COc1cccc(CN(Cc2ccco2)C(c2ccc(F)cc2)c2nnnn2C(C)(C)C)c1 (centres undefined)	-6.1	-6.1*
NC(=O)/C(=C/c1ccco1)C(N)=S	0.67	i
